{"source": "the supplement of paper PMC8728848", "binders": {"B1": {"name": "Awp1 (Candida glabrata) (protein)", "chain": "MSLITIFAFLIKATLVLSLDILTPTTLTGDQTFNEDVSVVSSLTLNDGSQYLFNNLLQIAPSSASVTANALAAVSVFTFSLPPSSSLSNSGTLIISNSNTGPSTEQHIVITPNVMANTGTITLSLAHTNTDSSSTLIIDPVTFYNTGTINYESIGSETNDPSLTGNILSIGSSGRTLQNLGTINLNAANSYYLLGTITENSGSINVQKGFLYVNALDFIGNTINLSTTTALAFISPVSQVVRVRGVFFGNIIASVGSSGTFSYNTQTGILTVTTNGVYSYDIGCGYNPALMSGQQETLSFQGNPYDTFLVLVNQPIPSDLTCAAVSSSITPSSSVEPSSSVVPSSSVEPSSSVEPSSSVEPSSSVEPSSSVEPSSSVEPSSSVEPSSSVEPSSSVEPSSSVEPSSSVEPSSSVEPSSSVEPSSSVEPSSSVEPSSSVEPSSSVEPSSSVEPSSSVEPSSLIVPSSSVEPSSSVLPSSSVVPSSSVEPSTPPIPSSSVEPSSSVVPSSPAVPSSSVEPSTPPIPSSSVVSASVFDTSSTLPSSPSVPPSSVSPSTISTPSSSAAPSSFCPTCVSSGTPPAPSSSAIVPTSSAGGGNGGDNREPGAAGQPGAAGQPGAAGQPGAAGQPGAAGQPGAAGQPGAAGQPGAAGQPGAAGQPGAAGQPGAGFGVGSEQPTPGAGAGSGSADGNQSGTGSGTGNGQQGSGQAGSGQAGSGQEGSGQAGSGQAGSGQAGSGQAGSGQAGLDNTASGQSEGGQASAMDGDQSGRDGQSNSGSLLQPNAQQGTGSGTGSDIGADQASGESPGQIGDAQPGSGTDQSSGRHSLAAEARTSQSHSLAADARTRSTTRQTSVIAPDTAPGTASGTAPGTAPGTAVVTTFHGCGTVNHKGMINILLALALLVLL"}}, "test_in_all_cases": "glycan array binding signal (z-score within array); higher = stronger binding", "settings_in_all_cases": "glycan notation: IUPAC condensed, linker removed", "key": {"[1]": {"biological_target": "Gal(b1-4)GlcNAc(b1-3)[Gal(b1-4)GlcNAc(b1-6)]Gal(b1-4)GlcNAc", "outline": "(§1)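 The Consortium for Functional Glycomics database supplied 3228 glycan arrays, of which those lacking an available protein sequence were dropped. The binding signal, a within-array Z-score, was averaged across arrays of the same protein sequence and across linkers. Negative scores can be read as non-binding.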"}, "[2]": {"biological_target": "Gal(b1-4)GlcNAc(b1-6)Gal(b1-4)GlcNAc", "outline": "as §1"}, "[3]": {"biological_target": "GalNAc(b1-4)GlcNAc(b1-3)GalNAc(b1-4)GlcNAc", "outline": "as §1"}, "GalNAc(b1-6)GalNAc": {"biological_target": "GalNAc(b1-6)GalNAc", "outline": "as §1"}, "GalNAc4S6S(b1-4)GlcNAc": {"biological_target": "GalNAc4S6S(b1-4)GlcNAc", "outline": "as §1"}, "[4]": {"biological_target": "GlcA3S(b1-3)Gal(b1-4)GlcNAc(b1-2)Man", "outline": "as §1"}, "[5]": {"biological_target": "GlcNAc(b1-2)[GlcNAc(b1-4)]Man(a1-3)[GlcNAc(b1-4)][GlcNAc(b1-2)Man(a1-6)]Man(b1-4)GlcNAc(b1-4)GlcNAc", "outline": "as §1"}, "[6]": {"biological_target": "GlcNAc(b1-2)[GlcNAc(b1-6)]Man(a1-6)[GlcNAc(b1-2)Man(a1-3)]Man(b1-4)GlcNAc(b1-4)[Fuc(a1-6)]GlcNAc", "outline": "as §1"}, "[7]": {"biological_target": "GlcNAc(b1-2)[GlcNAc(b1-6)]Man(a1-6)[GlcNAc(b1-4)][GlcNAc(b1-2)Man(a1-3)]Man(b1-4)GlcNAc(b1-4)GlcNAc", "outline": "as §1"}, "[8]": {"biological_target": "GlcNAc(b1-3)Gal(b1-3)GalNAc", "outline": "as §1"}, "[9]": {"biological_target": "GlcNAc(b1-3)Gal(b1-4)GlcNAc(b1-3)Gal(b1-4)GlcNAc(b1-2)Man(a1-3)[GlcNAc(b1-3)Gal(b1-4)GlcNAc(b1-3)Gal(b1-4)GlcNAc(b1-2)Man(a1-6)]Man(b1-4)GlcNAc(b1-4)GlcNAc", "outline": "as §1"}, "[10]": {"biological_target": "GlcNAc(b1-3)Gal(b1-4)GlcNAc(b1-3)Gal(b1-4)GlcNAc(b1-3)Gal(b1-4)GlcNAc(b1-2)[GlcNAc(b1-3)Gal(b1-4)GlcNAc(b1-3)Gal(b1-4)GlcNAc(b1-3)Gal(b1-4)GlcNAc(b1-6)]Man(a1-6)[GlcNAc(b1-3)Gal(b1-4)GlcNAc(b1-3)Gal(b1-4)GlcNAc(b1-3)Gal(b1-4)GlcNAc(b1-2)Man(a1-3)]Man(b1-4)GlcNAc(b1-4)[Fuc(a1-6)]GlcNAc", "outline": "as §1"}, "[11]": {"biological_target": "GlcNAc(b1-4)Gal(b1-4)GlcNAc", "outline": "as §1"}, "Kdn(a2-3)Gal(b1-3)GalNAc": {"biological_target": "Kdn(a2-3)Gal(b1-3)GalNAc", "outline": "as §1"}, "[12]": {"biological_target": "Kdn(a2-3)Gal(b1-4)[Fuc(a1-3)]GlcNAc", "outline": "as §1"}, "[13]": {"biological_target": "Man(a1-2)Man(a1-2)Man(a1-3)Man", "outline": "as §1"}, "MurNAc(b1-4)GlcNAc": {"biological_target": "MurNAc(b1-4)GlcNAc", "outline": "as §1"}, "[14]": {"biological_target": "Neu5Ac(a2-3)Gal(b1-3)GlcNAc(b1-6)GalNAc", "outline": "as §1"}, "[15]": {"biological_target": "Neu5Ac(a2-3)Gal(b1-3)]Neu5Ac(a2-3)Gal(b1-4)]GlcNAc", "outline": "as §1"}, "[16]": {"biological_target": "Neu5Ac(a2-3)Gal(b1-4)GlcNAc", "outline": "as §1"}, "[17]": {"biological_target": "Neu5Ac(a2-3)Gal(b1-4)GlcNAc(b1-2)Man(a1-3)[GlcNAc(b1-4)][Neu5Ac(a2-3)Gal(b1-4)GlcNAc(b1-2)Man(a1-6)]Man(b1-4)GlcNAc(b1-4)GlcNAc", "outline": "as §1"}, "[18]": {"biological_target": "Neu5Ac(a2-3)Gal(b1-4)GlcNAc(b1-3)Gal", "outline": "as §1"}, "[19]": {"biological_target": "Neu5Ac(a2-3)Gal(b1-4)GlcNAc(b1-3)Gal(b1-4)GlcNAc(b1-3)Gal(b1-4)GlcNAc(b1-2)Man(a1-3)[Neu5Ac(a2-3)Gal(b1-4)GlcNAc(b1-3)Gal(b1-4)GlcNAc(b1-3)Gal(b1-4)GlcNAc(b1-2)Man(a1-6)]GalNAc", "outline": "as §1"}, "[20]": {"biological_target": "Neu5Ac(a2-3)Gal(b1-4)GlcNAc(b1-3)Gal(b1-4)GlcNAc(b1-3)[Neu5Ac(a2-3)Gal(b1-4)GlcNAc(b1-3)Gal(b1-4)GlcNAc(b1-6)]GalNAc", "outline": "as §1"}, "[21]": {"biological_target": "Neu5Ac(a2-3)Gal(b1-4)[Fuc(a1-3)]GlcNAc(b1-2)Man", "outline": "as §1"}, "[22]": {"biological_target": "Neu5Ac(a2-3)Gal(b1-4)[Fuc(a1-3)]GlcNAc(b1-3)Gal", "outline": "as §1"}, "[23]": {"biological_target": "Neu5Ac(a2-3)Gal(b1-4)[Fuc(a1-3)]GlcNAc(b1-3)Gal(b1-4)[Fuc(a1-3)]GlcNAc(b1-3)Gal(b1-4)[Fuc(a1-3)]GlcNAc", "outline": "as §1"}, "[24]": {"biological_target": "Neu5Ac(a2-3)Gal(b1-4)[Fuc(a1-3)]GlcNAc(b1-6)[Gal(b1-3)]GalNAc", "outline": "as §1"}, "[25]": {"biological_target": "Neu5Ac(a2-3)[GalNAc(b1-4)]Gal(b1-4)GlcNAc", "outline": "as §1"}, "Neu5Ac(a2-6)Gal(b1-4)Glc": {"biological_target": "Neu5Ac(a2-6)Gal(b1-4)Glc", "outline": "as §1"}}, "note": "This excerpt belongs to a sample that is enriched for the strongest signals.", "data": [{"binder": "B1", "values": [{"measurement": "glycan array binding signal (z-score)", "setting": "[1]", "value": -0.342}, {"measurement": "glycan array binding signal (z-score)", "setting": "[2]", "value": -0.366}, {"measurement": "glycan array binding signal (z-score)", "setting": "[3]", "value": 1.95}, {"measurement": "glycan array binding signal (z-score)", "setting": "GalNAc(b1-6)GalNAc", "value": 2.29}, {"measurement": "glycan array binding signal (z-score)", "setting": "GalNAc4S6S(b1-4)GlcNAc", "value": 1.51}, {"measurement": "glycan array binding signal (z-score)", "setting": "[4]", "value": 0.488}, {"measurement": "glycan array binding signal (z-score)", "setting": "[5]", "value": 0.047}, {"measurement": "glycan array binding signal (z-score)", "setting": "[6]", "value": -0.571}, {"measurement": "glycan array binding signal (z-score)", "setting": "[7]", "value": -1}, {"measurement": "glycan array binding signal (z-score)", "setting": "[8]", "value": 2.02}, {"measurement": "glycan array binding signal (z-score)", "setting": "[9]", "value": -0.505}, {"measurement": "glycan array binding signal (z-score)", "setting": "[10]", "value": 2.24}, {"measurement": "glycan array binding signal (z-score)", "setting": "[11]", "value": 1.07}, {"measurement": "glycan array binding signal (z-score)", "setting": "Kdn(a2-3)Gal(b1-3)GalNAc", "value": -1.24}, {"measurement": "glycan array binding signal (z-score)", "setting": "[12]", "value": -0.924}, {"measurement": "glycan array binding signal (z-score)", "setting": "[13]", "value": -0.346}, {"measurement": "glycan array binding signal (z-score)", "setting": "MurNAc(b1-4)GlcNAc", "value": -1.87}, {"measurement": "glycan array binding signal (z-score)", "setting": "[14]", "value": 0.214}, {"measurement": "glycan array binding signal (z-score)", "setting": "[15]", "value": 0.442}, {"measurement": "glycan array binding signal (z-score)", "setting": "[16]", "value": 0.13}, {"measurement": "glycan array binding signal (z-score)", "setting": "[17]", "value": 0.483}, {"measurement": "glycan array binding signal (z-score)", "setting": "[18]", "value": 0.691}, {"measurement": "glycan array binding signal (z-score)", "setting": "[19]", "value": 1.61}, {"measurement": "glycan array binding signal (z-score)", "setting": "[20]", "value": -0.297}, {"measurement": "glycan array binding signal (z-score)", "setting": "[21]", "value": -0.217}, {"measurement": "glycan array binding signal (z-score)", "setting": "[22]", "value": 0.412}, {"measurement": "glycan array binding signal (z-score)", "setting": "[23]", "value": -0.603}, {"measurement": "glycan array binding signal (z-score)", "setting": "[24]", "value": -0.493}, {"measurement": "glycan array binding signal (z-score)", "setting": "[25]", "value": -0.217}, {"measurement": "glycan array binding signal (z-score)", "setting": "Neu5Ac(a2-6)Gal(b1-4)Glc", "value": -1.39}]}]}
